Results published in PubChem BioAssay.
Inconclusive results are not listed. Calls of active or inactive are those of the source.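 How the source made its calls, unless noted: active means normalized viability below 100% at a tested concentration; inactive means the rest.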

Key:
[1] = growth inhibition of DIPG glioma cells, dose response, cell-based, SU-DIPG-XIII, MIPE4.0, CellTiter-Glo, qHTS (AID 1347061; cut-off not given, nearly all actives have AC50 up to about 37 µM;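 further: cells exposed to compound for 48 hours before readout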); conditions: SU-DIPG-XIII viability, CellTiter-Glo ATP luminescence
[2] = growth inhibition of DIPG glioma cells, dose response, cell-based, JHH-DIPG-1, MIPE4.0, CellTiter-Glo, qHTS (AID 1347062; cut-off not given, nearly all actives have AC50 up to about 27 µM;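 on AC50: cells exposed to compound for two days before readout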); conditions: JHH-DIPG-1 viability, CellTiter-Glo ATP luminescence
[3] = SU-DIPG-VI glioma cell viability, MIPE4.0 library, CellTiter-Glo luminescence, qHTS (AID 1347066; cut-off not given, nearly all actives have AC50 up to about 30 µM;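 further: cells exposed to compound for 48 hours before readout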); conditions: CellTiter-Glo ATP luminescence
[4] = JHH-DIPG-1 glioma cell viability, MIPE5.0 library, CellTiter-Glo luminescence, qHTS (AID 1347067; cut-off not given, nearly all actives have AC50 up to about 26 µM;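 further: cells exposed to compound for 48 hours before readout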); conditions: JHH-DIPG-1 glioma viability, CellTiter-Glo ATP luminescence
[5] = SU-DIPG-XXV glioma cell viability, MIPE5.0 library, qHTS (AID 1347068; cut-off not given, nearly all actives have IC50 up to about 30 µM;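 on IC50: cells exposed to compound for 48 hours before viability readout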)
[6] = modifiers of HSF1 nuclear foci, imaging, Selleck Cancer Library (AID 1347162; in the data active means plate-normalised HSF1 focus index below about 0.46); conditions: human cells, at 10 µM; SSMD: measured here: HSF1 foci SSMD mean; cell count: measured here: cell number; plate-normalised HSF1 focus index: stronger effect = lower value
[7] = viability loss in pontine glioma line – cell-based, SU-DIPG-XXV, MIPE5.0, CellTiter-Glo, qHTS, dose response (AID 1347065; cut-off not given, nearly all actives have AC50 up to about 26 µM;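 further: cells exposed to compound for 48 hours before ATP readout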); conditions: CellTiter-Glo ATP luminescence
[8] = sensitizers of A549 cells to miR-34 induction, primary screen, imaging, A549 dox-inducible miR-34, nuclei and caspase counts (AID 1347080;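 active means compounds whose cell count with miR-34 switched on is under 0.7 times the count with it off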); conditions: A549 miR-34 inducible, Hoechst nuclei count, 48 h
[9] = survival rescue of mitochondrial mutant cells in low glucose, primary screen, MELAS cybrids, Rieske KO mouse fibroblasts, CellTiter-Glo (AID 1508586;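 active means mean z-score across replicates of 1.96 or higher in either the MELAS or the Rieske mutant cell line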;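 further: z relative to plate mean and SD of compound and empty wells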)
[10] = ovarian cancer cell viability with rucaparib, profiling panel, oncology-focused library, rucaparib conditional (AID 1508598); conditions: patient-derived ovarian cancer cells, CellTiter-Glo viability, 144 h, stronger effect = lower value
[11] = stronger effect = lower value, cell number ratio, induced over uninduced
[12] = measured here: relative caspase fold change +Dox/-Dox
[13] = measured here: total cells with miR-34 induction, stronger effect = lower value
[14] = measured here: total cells without miR-34 induction
[15] = MELAS cybrid survival, CellTiter-Glo 48 h, stronger effect = higher value
[16] = Rieske KO mouse fibroblast survival, CellTiter-Glo 72 h

Compound: CCCCn1c(=O)n(Cc2ccccc2F)c(=O)c2[nH]c(Cc3ccc(NC(C)=O)cc3)nc21
- outcome [1]: inactive
- outcome [2]: inactive
- outcome [3]: inactive
- outcome [4]: inactive
- outcome [5]: inactive
- SSMD [6]: 3.98
- cell count [6]: 6960
- plate-normalised HSF1 focus index [6]: 1.24 (inactive)

Compound: COc1cc(OC2CCN(C)CC2)ccc1Nc1ncc2c(n1)n(C1CCCC1)c(=O)n2C
- AC50 [1]: 16.6 µM (active)
- AC50 [2]: 18.7 µM (active)
- AC50 [7]: 13.2 µM (active)
- AC50 [4]: 14.8 µM (active)
- IC50 [5]: 16.6 µM (active)
- fold change [8, 11]: 0.984 (inactive)
- fold change [8, 12]: 0.864
- cell count [8, 13]: 5400
- cell count [8, 14]: 5490
- SSMD [6]: 1.43
- cell count [6]: 7430
- plate-normalised HSF1 focus index [6]: 1.05 (inactive)
- z-score [9, 15]: -0.255 (inactive)
- z-score [9, 16]: 0.614
- viability ([10]; at 0.000305 µM, OCI-C5x cells, with rucaparib 10 µM, 100% = cells with rucaparib alone): 107% (inactive)
- viability ([10]; at 0.000305 µM, OCI-C5x cells, without rucaparib): 133% (inactive)
- viability ([10]; at 0.000305 µM, OCI-P5x cells, with rucaparib 20 µM, 100% = cells with rucaparib alone): 116% (inactive)
- viability ([10]; at 0.000305 µM, OCI-P5x cells, without rucaparib): 112% (inactive)
- viability ([10]; at 0.00122 µM, OCI-C5x cells, with rucaparib 10 µM, 100% = cells with rucaparib alone): 107% (inactive)
- viability ([10]; at 0.00122 µM, OCI-C5x cells, without rucaparib): 125% (inactive)
- viability ([10]; at 0.00122 µM, OCI-P5x cells, with rucaparib 20 µM, 100% = cells with rucaparib alone): 117% (inactive)
- viability ([10]; at 0.00122 µM, OCI-P5x cells, without rucaparib): 115% (inactive)
- viability ([10]; at 0.00488 µM, OCI-C5x cells, with rucaparib 10 µM, 100% = cells with rucaparib alone): 107% (inactive)
- viability ([10]; at 0.00488 µM, OCI-C5x cells, without rucaparib): 120% (inactive)
- viability ([10]; at 0.00488 µM, OCI-P5x cells, with rucaparib 20 µM, 100% = cells with rucaparib alone): 110% (inactive)
- viability ([10]; at 0.00488 µM, OCI-P5x cells, without rucaparib): 108% (inactive)
- viability ([10]; at 0.0195 µM, OCI-C5x cells, with rucaparib 10 µM, 100% = cells with rucaparib alone): 105% (inactive)
- viability ([10]; at 0.0195 µM, OCI-C5x cells, without rucaparib): 113% (inactive)
- viability ([10]; at 0.0195 µM, OCI-P5x cells, with rucaparib 20 µM, 100% = cells with rucaparib alone): 112% (inactive)
- viability ([10]; at 0.0195 µM, OCI-P5x cells, without rucaparib): 94% (active)
- viability ([10]; at 0.0781 µM, OCI-C5x cells, with rucaparib 10 µM, 100% = cells with rucaparib alone): 96.6% (active)
- viability ([10]; at 0.0781 µM, OCI-C5x cells, without rucaparib): 120% (inactive)
- viability ([10]; at 0.0781 µM, OCI-P5x cells, with rucaparib 20 µM, 100% = cells with rucaparib alone): 118% (inactive)
- viability ([10]; at 0.0781 µM, OCI-P5x cells, without rucaparib): 110% (inactive)
- viability ([10]; at 0.313 µM, OCI-C5x cells, with rucaparib 10 µM, 100% = cells with rucaparib alone): 101% (inactive)
- viability ([10]; at 0.313 µM, OCI-C5x cells, without rucaparib): 124% (inactive)
- viability ([10]; at 0.313 µM, OCI-P5x cells, with rucaparib 20 µM, 100% = cells with rucaparib alone): 122% (inactive)
- viability ([10]; at 0.313 µM, OCI-P5x cells, without rucaparib): 111% (inactive)
- viability ([10]; at 1.25 µM, OCI-C5x cells, with rucaparib 10 µM, 100% = cells with rucaparib alone): 48.8% (active)
- viability ([10]; at 1.25 µM, OCI-C5x cells, without rucaparib): 115% (inactive)
- viability ([10]; at 1.25 µM, OCI-P5x cells, with rucaparib 20 µM, 100% = cells with rucaparib alone): 106% (inactive)
- viability ([10]; at 1.25 µM, OCI-P5x cells, without rucaparib): 64.7% (active)
- viability ([10]; at 5 µM, OCI-C5x cells, with rucaparib 10 µM, 100% = cells with rucaparib alone): 46.3% (active)
- viability ([10]; at 5 µM, OCI-C5x cells, without rucaparib): 115% (inactive)
- viability ([10]; at 5 µM, OCI-P5x cells, with rucaparib 20 µM, 100% = cells with rucaparib alone): 76.9% (active)
- viability ([10]; at 5 µM, OCI-P5x cells, without rucaparib): 28.1% (active)

Compound: OC[C@H](Cc1ccccc1)Nc1nc(Oc2ccc3c(c2)CCC3)nc2c1ncn2Cc1ccc(-c2ccccc2)cc1
- outcome [1]: inactive
- outcome [2]: inactive
- outcome [3]: inactive
- outcome [5]: inactive

Compound: COc1cc(N2CCN(C)CC2)ccc1Nc1nc(N)c(C(=O)c2c(Cl)cccc2Cl)s1
- outcome [1]: inactive
- outcome [2]: inactive
- outcome [3]: inactive

Compound: O=C(OCC#CCSc1nnc(-c2cccc3ccccc23)o1)c1cc2ccccc2s1
- outcome [1]: inactive
- outcome [2]: inactive
- outcome [3]: inactive

Compound: COc1cc2c(cc1OC)CN(CCc1ccc(NC(=O)c3cc(OC)c(OC)cc3NC(=O)c3cnc4ccccc4c3)cc1)CC2
- AC50 [1]: 20.9 µM (active)
- outcome [2]: inactive
- outcome [7]: inactive
- outcome [4]: inactive
- outcome [5]: inactive
- fold change [8, 11]: 0.948 (inactive)
- fold change [8, 12]: 0.402
- cell count [8, 13]: 8470
- cell count [8, 14]: 8940
- z-score [9, 15]: -0.604 (inactive)
- z-score [9, 16]: 0.309
